Laboratory results as given in PubChem BioAssay.

Assays:
[1] = AGP1-GFP expression modulators, hit retest, confirmation, cell-based, flow cytometry, S. cerevisiae, cherry picks (AID 2273;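 active = GFP response above 150% of the DMSO level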;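 note: median GFP channel fluorescence over the whole cell population gate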); conditions: S. cerevisiae AGP1-GFP strain, 3 h, at 10 µM
[2] = molecular target: Integrin beta-1 (Homo sapiens) + Integrin alpha-4 (Homo sapiens) (UniProt P13612+P05556); assay: inhibition of HUTS-21 binding to VLA-4, pilot screen, VLA-4 allosteric modulator project, U937 cells, HUTS-21 mAb, flow cytometry, validation set (AID 2674;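 active = inhibition above 50%, about 3 SD of the validation set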;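 note: antibody binding induced by the VLA-4 ligand LDV present at three times its Kd; 0% = LDV ligand with antibody and no compound and 100% = antibody without LDV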); conditions: HUTS-21 LIBS mAb binding, at 6.7 µM, active compounds read high, binding induced by LDV ligand
Sequence of Integrin beta-1 (Homo sapiens) + Integrin alpha-4 (Homo sapiens) (P05556 whole entry, looked up): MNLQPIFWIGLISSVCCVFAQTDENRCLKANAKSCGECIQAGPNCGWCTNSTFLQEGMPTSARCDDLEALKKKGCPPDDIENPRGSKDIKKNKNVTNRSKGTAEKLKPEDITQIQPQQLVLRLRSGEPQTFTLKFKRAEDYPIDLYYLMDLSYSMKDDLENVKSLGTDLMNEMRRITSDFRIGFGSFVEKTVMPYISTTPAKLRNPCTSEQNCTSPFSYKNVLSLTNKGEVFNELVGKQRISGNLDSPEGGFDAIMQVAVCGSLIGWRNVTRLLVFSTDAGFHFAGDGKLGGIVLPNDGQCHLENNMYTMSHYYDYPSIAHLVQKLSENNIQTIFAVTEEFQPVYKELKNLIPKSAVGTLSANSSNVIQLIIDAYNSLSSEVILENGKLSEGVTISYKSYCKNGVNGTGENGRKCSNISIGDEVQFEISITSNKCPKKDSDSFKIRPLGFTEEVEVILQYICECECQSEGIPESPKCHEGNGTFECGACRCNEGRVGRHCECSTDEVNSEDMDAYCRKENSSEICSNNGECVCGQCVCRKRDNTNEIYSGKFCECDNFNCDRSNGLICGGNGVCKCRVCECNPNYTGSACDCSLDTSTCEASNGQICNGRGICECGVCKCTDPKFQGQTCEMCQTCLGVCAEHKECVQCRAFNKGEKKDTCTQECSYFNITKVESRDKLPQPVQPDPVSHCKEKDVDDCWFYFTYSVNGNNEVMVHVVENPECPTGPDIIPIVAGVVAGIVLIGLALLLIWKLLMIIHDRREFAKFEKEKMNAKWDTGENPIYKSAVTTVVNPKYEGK
Sequence of Integrin beta-1 (Homo sapiens) + Integrin alpha-4 (Homo sapiens) (P13612 whole entry, looked up): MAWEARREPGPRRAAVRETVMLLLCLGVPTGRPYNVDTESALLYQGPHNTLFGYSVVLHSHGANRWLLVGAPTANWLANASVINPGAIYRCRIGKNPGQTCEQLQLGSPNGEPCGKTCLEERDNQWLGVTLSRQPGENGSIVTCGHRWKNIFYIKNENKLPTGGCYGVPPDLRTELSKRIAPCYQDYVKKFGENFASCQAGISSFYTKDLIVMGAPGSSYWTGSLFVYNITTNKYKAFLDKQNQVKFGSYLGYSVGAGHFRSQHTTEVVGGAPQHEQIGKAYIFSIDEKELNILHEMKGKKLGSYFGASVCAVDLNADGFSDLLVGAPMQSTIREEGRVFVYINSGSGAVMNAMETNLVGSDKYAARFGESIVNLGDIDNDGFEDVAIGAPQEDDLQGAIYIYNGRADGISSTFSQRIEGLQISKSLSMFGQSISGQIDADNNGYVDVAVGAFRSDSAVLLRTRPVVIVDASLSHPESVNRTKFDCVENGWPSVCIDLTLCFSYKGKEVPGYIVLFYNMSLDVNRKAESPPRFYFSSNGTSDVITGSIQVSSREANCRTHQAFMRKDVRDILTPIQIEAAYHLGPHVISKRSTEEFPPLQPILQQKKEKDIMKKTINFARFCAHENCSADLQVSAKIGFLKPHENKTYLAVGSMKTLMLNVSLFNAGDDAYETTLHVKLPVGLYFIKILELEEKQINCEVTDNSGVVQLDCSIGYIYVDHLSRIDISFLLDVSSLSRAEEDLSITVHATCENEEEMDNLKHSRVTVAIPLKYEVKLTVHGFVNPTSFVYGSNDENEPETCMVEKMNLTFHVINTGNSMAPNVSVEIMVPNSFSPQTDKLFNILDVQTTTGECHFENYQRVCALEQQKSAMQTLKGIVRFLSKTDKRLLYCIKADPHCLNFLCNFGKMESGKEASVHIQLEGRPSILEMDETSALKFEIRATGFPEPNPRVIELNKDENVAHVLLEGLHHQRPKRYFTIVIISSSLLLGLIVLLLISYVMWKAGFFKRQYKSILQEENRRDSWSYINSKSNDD

[3] = superoxide lowering in aged yeast cells, pilot screen, validation compound set (AID 2706;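 active = superoxide response below 65% of plate, a cut near 3 SD across the whole screen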;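 note: yeast exposed to compound for one week at 30 degrees C before staining; 100% = mean of all compound wells on the same plate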); conditions: S. cerevisiae aging, superoxide DHE fluorescence; at 10 µM; active compounds read low
[4] = molecular target: Beta-adrenergic receptor kinase 1 (Homo sapiens) (UniProt P25098); assay: GRK2 binders displacing RNA aptamer, biochemical, validation, human GRK2, bead flow cytometry (AID 488806;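 active = aptamer binding inhibition above 30%, about 3 SD of noise from non-fluorescent compounds; inactive = inhibition at or below 30%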); conditions: bead-bound GRK2, FAM-aptamer displacement, at 10 µM, active compounds read high
Sequence of Beta-adrenergic receptor kinase 1 (Homo sapiens) (P25098 whole entry, looked up): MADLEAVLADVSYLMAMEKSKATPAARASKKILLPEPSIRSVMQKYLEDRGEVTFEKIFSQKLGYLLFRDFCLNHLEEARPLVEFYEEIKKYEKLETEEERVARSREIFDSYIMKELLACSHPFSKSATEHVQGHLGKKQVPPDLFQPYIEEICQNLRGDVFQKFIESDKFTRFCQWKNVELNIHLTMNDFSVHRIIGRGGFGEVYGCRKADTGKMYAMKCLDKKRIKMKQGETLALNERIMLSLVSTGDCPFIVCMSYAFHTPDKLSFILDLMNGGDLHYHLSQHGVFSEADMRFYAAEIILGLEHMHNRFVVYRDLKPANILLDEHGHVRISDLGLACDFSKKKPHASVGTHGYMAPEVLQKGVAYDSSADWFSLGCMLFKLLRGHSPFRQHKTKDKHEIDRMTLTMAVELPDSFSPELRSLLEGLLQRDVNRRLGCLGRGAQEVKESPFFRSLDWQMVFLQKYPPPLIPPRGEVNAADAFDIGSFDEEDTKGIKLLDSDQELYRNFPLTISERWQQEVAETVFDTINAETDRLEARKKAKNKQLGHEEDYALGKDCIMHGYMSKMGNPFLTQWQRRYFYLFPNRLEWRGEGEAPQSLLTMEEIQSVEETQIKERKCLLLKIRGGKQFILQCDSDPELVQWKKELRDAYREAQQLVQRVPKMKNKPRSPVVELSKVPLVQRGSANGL

[5] = molecular target: Beta-2 adrenergic receptor (Homo sapiens) (UniProt P07550); assay: beta2AR agonists driving receptor internalization, pilot screen, cell-based, FAP fluorogen, flow cytometry, validation set (AID 504459;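 active = percent response above 42, roughly 3 SD of non-fluorescent test compounds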;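 note: agonist-driven loss of surface beta2AR via internalization measured by FAP dye flow cytometry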); conditions: Am2.2-beta2AR cells, FAP surface receptor flow cytometry; at 10 µM; active compounds read high
Sequence of Beta-2 adrenergic receptor (Homo sapiens) (P07550 whole entry, looked up): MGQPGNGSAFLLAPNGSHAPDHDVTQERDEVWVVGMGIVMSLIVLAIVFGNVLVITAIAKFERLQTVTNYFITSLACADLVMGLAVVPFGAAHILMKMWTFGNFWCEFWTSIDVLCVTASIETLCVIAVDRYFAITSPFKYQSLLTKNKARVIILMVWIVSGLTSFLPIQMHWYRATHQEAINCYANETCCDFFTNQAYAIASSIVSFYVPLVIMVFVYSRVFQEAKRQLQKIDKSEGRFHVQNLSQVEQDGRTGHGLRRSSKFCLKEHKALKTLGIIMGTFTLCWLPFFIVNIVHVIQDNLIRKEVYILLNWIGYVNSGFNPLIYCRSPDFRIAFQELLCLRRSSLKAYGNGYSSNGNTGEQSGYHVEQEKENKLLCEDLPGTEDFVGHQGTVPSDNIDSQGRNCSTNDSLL

[6] = molecular target: AP-2 complex subunit beta (Homo sapiens) (UniProt P63010); assay: inhibitors of arrestin peptide binding to AP2, pilot screen, biochemical, validation set, GST-AP2 beads, flow cytometry (AID 504541;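 active = inhibition above 54%, about 3 SD of non-fluorescent compounds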;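 note: AP2 carries R879A mutation and is captured from E. coli lysate; bead-bound FITC arrestin peptide fluorescence measuring arrestin peptide binding to AP2; 0% = DMSO wells and 100% = excess unlabeled arrestin peptide control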); conditions: FITC arrestin peptide, at 10 µM, active compounds read high, AP2 beta2 appendage fragment, R879A mutant
Sequence of AP-2 complex subunit beta (Homo sapiens) (P63010 whole entry, looked up, the tested form may be a part, one chain of several): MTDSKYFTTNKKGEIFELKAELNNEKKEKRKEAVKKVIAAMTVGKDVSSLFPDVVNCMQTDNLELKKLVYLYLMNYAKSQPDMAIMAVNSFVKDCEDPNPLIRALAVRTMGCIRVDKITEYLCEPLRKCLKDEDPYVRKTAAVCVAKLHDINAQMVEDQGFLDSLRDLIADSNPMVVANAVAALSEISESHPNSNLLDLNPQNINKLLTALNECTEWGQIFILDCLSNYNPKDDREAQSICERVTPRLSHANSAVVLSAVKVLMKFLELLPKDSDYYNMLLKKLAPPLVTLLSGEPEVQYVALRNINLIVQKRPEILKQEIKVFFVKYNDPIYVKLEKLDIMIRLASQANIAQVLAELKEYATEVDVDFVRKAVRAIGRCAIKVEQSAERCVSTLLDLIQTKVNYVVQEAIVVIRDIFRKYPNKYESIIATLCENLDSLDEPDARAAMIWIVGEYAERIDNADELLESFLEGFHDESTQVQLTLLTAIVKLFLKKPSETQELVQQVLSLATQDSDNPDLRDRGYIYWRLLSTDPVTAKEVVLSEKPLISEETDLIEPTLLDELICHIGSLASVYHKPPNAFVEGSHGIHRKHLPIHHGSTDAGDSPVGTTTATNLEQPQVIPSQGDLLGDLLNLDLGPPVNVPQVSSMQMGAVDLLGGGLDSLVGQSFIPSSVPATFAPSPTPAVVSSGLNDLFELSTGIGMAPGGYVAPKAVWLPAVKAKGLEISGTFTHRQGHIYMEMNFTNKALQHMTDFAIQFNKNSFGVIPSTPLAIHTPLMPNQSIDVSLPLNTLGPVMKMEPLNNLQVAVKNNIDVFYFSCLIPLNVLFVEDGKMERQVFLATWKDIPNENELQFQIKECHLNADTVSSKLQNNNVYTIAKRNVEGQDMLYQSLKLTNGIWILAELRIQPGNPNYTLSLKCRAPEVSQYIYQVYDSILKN

[7] = yeast V-ATPase proton transport modulators, S. cerevisiae, pHLuorin, HTS validation (AID 504600; in the data active = response above about 15%;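 note: plate controls were DMSO for no effect and reference compound for full effect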); conditions: S. cerevisiae pHLuorin cytosolic pH, at 10 µM, active compounds read high
[8] = system: anti-desmoglein-3 scFv antibody binding to human DSG3; assay: inhibitors of anti-DSG3 scFv binding to DSG3, pilot screen, biochemical, validation compound set, bead-based, flow cytometry (AID 588368); conditions: Protein G beads, DSG3-Fc, scFv-GFP binding, at 10 µM, active compounds read low;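 note: signal is the median channel fluorescence of bead-bound GFP antibody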
[9] = inhibitors of fungal efflux pumps CDR1, CDR2, MDR1, pilot screen, validation compound set, multiplex, phenotypic (AID 588506;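 active = efflux inhibition above 0.42, the validation set average plus 4 SD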;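 note: Nile Red retained in cells so higher fluorescence means more efflux inhibition; 0 = negative control wells and 1 = enniatin B 25 µM full block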); conditions: S. cerevisiae pump-expressing triplex, Nile Red efflux flow cytometry; at 10 µM; active compounds read high; the pumps come from Candida albicans
[10] = molecular target: ATP-binding cassette sub-family B member 6 (Homo sapiens) (UniProt Q9NP58); assay: ABCB6 transporter inhibitors, pilot screen, K562-ABCB6 cells, flow cytometry, validation set (AID 588550;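 active = inhibition above the screen-wide mean plus 3 SD, about 51%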;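 note: 0% = DMSO wells and 100% = benzethonium chloride 70 µM positive control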); conditions: K562-ABCB6 porphyrin accumulation, 1 h, at 10 µM, active compounds read high
Sequence of ATP-binding cassette sub-family B member 6 (Homo sapiens) (Q9NP58 whole entry, looked up): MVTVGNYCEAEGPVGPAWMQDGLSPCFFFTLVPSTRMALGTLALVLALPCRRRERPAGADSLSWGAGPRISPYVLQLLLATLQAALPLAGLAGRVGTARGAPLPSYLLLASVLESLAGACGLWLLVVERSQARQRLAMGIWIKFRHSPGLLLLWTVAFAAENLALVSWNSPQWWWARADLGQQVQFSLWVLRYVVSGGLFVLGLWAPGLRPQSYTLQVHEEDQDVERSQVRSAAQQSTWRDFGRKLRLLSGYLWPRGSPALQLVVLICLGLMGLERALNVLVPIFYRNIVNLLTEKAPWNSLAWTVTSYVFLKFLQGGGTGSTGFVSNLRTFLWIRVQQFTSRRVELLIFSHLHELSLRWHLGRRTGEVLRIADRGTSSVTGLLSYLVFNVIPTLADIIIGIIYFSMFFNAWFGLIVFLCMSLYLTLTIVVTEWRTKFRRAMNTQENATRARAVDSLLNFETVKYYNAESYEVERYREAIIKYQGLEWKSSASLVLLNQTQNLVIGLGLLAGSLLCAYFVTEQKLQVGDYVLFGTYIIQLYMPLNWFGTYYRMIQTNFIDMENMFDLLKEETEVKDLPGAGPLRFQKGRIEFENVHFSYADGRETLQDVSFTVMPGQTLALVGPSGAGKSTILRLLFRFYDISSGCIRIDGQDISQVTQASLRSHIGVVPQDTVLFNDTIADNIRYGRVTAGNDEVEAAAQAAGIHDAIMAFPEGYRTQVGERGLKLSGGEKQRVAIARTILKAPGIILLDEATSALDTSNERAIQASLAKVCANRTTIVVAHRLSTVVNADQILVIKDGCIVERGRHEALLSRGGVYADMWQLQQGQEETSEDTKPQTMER

[11] = promoters of myeloid differentiation in arrested cells, primary screen, cell-based, GFP/MAC1 double positive, flow cytometry, validation set (AID 588685;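 active = differentiation response of at least 50%, scaled between solvent and reference control, from cells with both markers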;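 note: compound exposure lasts four days before antibody staining and flow analysis; 0% = DMSO wells and 100% = 5 µM fulvestrant positive control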); conditions: ER-HoxA9 marrow cells, active compounds read high, normalized: vehicle 0, fulvestrant 100

CC(=O)Nc1ccccc1O
inactive: GFP response, % of DMSO [1] 98.7% | inhibition [2] 6.46% | superoxide response (% of plate) [3] 87.6% | aptamer binding inhibition [4] 6% | response [5] 2.64% | inhibition [6] 0.05% | response [7] 0.98% | binding (% of control) [8] 101% | efflux inhibition (fraction of control) [9] -0.28 | inhibition [10] 8% | differentiation response [11] 3.28%

CC(=O)CSc1ncnc2c1cnn2-c1ccccc1
inactive: GFP response, % of DMSO [1] 92.6% | inhibition [2] 10.3% | superoxide response (% of plate) [3] 85.6% | aptamer binding inhibition [4] 1% | response [5] 6.9% | inhibition [6] 14.5% | response [7] -1.56% | binding (% of control) [8] 105% | efflux inhibition (fraction of control) [9] 0.09 | inhibition [10] 7% | differentiation response [11] 6.55%

Cc1ccc(OCCCCn2ccnc2C)c(C)c1
inactive: GFP response, % of DMSO [1] 101% | inhibition [2] 30.4% | superoxide response (% of plate) [3] 98.5% | aptamer binding inhibition [4] 3% | response [5] -16% | inhibition [6] -1.94% | response [7] 3.03% | binding (% of control) [8] 106% | efflux inhibition (fraction of control) [9] -0.13 | inhibition [10] 10% | differentiation response [11] 5.85%

C[C@]12CC[C@H]3[C@@H](CCC4=CC(=O)CC[C@@]43C)[C@@H]1CC[C@@H]2C(=O)CO
inactive: GFP response, % of DMSO [1] 92.6% | inhibition [2] -13.9% | superoxide response (% of plate) [3] 104% | aptamer binding inhibition [4] -4% | response [5] -2.3% | inhibition [6] 11.7% | response [7] -4.52% | binding (% of control) [8] 111% | efflux inhibition (fraction of control) [9] -0.02 | inhibition [10] 7% | differentiation response [11] 14.7%

CC(C)CC(=O)Nc1ccc2oc(-c3ccncc3)nc2c1
inactive: GFP response, % of DMSO [1] 95.9% | inhibition [2] 10.3% | superoxide response (% of plate) [3] 102% | aptamer binding inhibition [4] 5% | response [5] -11.1% | inhibition [6] -5.82% | response [7] -0.11% | binding (% of control) [8] 105% | efflux inhibition (fraction of control) [9] -0.02 | inhibition [10] 11% | differentiation response [11] -2.46%

Cn1c(=O)c(C(=O)NCCO)c(O)c2ccccc21
inactive: GFP response, % of DMSO [1] 98.3% | inhibition [2] 15.9% | superoxide response (% of plate) [3] 104% | aptamer binding inhibition [4] 6% | response [5] -29.6% | inhibition [6] 6.89% | response [7] 2.23% | binding (% of control) [8] 103% | efflux inhibition (fraction of control) [9] 0 | inhibition [10] 1% | differentiation response [11] -5.97%

CC(=O)OCC(=O)[C@@]1(O)CC[C@H]2[C@@H]3CCC4=CC(=O)CC[C@]4(C)[C@H]3[C@@H](O)C[C@@]21C
inactive: GFP response, % of DMSO [1] 97% | inhibition [2] -4.6% | superoxide response (% of plate) [3] 101% | aptamer binding inhibition [4] -1% | response [5] 6.11% | inhibition [6] -11.1% | response [7] 2.08% | binding (% of control) [8] 98.4% | efflux inhibition (fraction of control) [9] -0.26 | inhibition [10] -2% | differentiation response [11] -1.71%

C1COC(NC(C2CC2)C2CC2)=N1
inactive: GFP response, % of DMSO [1] 105% | inhibition [2] 17.1% | superoxide response (% of plate) [3] 96.6% | aptamer binding inhibition [4] 3% | response [5] 3.85% | inhibition [6] 11.9% | response [7] 9.25% | binding (% of control) [8] 98.3% | efflux inhibition (fraction of control) [9] 0.23 | inhibition [10] 6% | differentiation response [11] 0.82%

CC(=O)OCC(=O)[C@H]1CC[C@H]2[C@@H]3CCC4=CC(=O)CC[C@]4(C)[C@H]3CC[C@]12C
inactive: GFP response, % of DMSO [1] 95.2% | inhibition [2] -1.3% | superoxide response (% of plate) [3] 119% | aptamer binding inhibition [4] -1% | response [5] -16.7% | inhibition [6] -3.8% | response [7] -1.21% | binding (% of control) [8] 105% | efflux inhibition (fraction of control) [9] -0.28 | inhibition [10] 8% | differentiation response [11] -1.64%

O=c1[nH]cc(F)c(=O)[nH]1
inactive: GFP response, % of DMSO [1] 90% | inhibition [2] -45% | superoxide response (% of plate) [3] 100% | aptamer binding inhibition [4] -3% | response [5] -17.5% | inhibition [6] -8.2% | response [7] 1.44% | binding (% of control) [8] 104% | efflux inhibition (fraction of control) [9] -0.06 | inhibition [10] 9% | differentiation response [11] -5.73%
